PubChem BioAssay (NCATS)
Values joined by “and” are separate entries in the source; they are usually repeats but may differ in a detail not shown here. Identical values can stand only once. Inconclusive results are not listed. Values without a mark were called inactive. Calls follow the shape of the dose curve; as a rule, active = well fitted inhibition curve with a large enough effect; inconclusive = small, poorly fitted or top-dose-only effect; inactive = flat fitted curve, though single readings scatter. Where a SMILES comes first, the peptide text is derived from it. Bridges are numbered along the chain shown (N, C = ends). [ ]: non-standard residue; d: D form. The star is where a group is joined. X1 = CC[C@@H](C)[C@@H](N)C1=N[C@H](C(=O)*)CS1; d(aIle) = CC[C@H](C)[C@@H](N)C(=O)O; dOrn = NCCC[C@@H](N)C(=O)O

System: KB-3-1
Test: Cytotoxic Profiling of Annotated Libraries Using Quantitative High-Throughput Screening (AID 1296008); also: nearly all actives have a fitted effect of over 60% in size
Conditions: Five cell lines viability, CellTiter-Glo ATP luminescence, 48-72 h; max response: active compounds read low
Outline: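 Cytotoxicity was measured as CellTiter-Glo ATP luminescence, read after 10 min at room temperature. Compound treatment of the cells lasted 48 or 72 hr at 37 degrees Celsius in a qHTS format.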
% is scaled to controls: 0 for no effect and ±100 for the full control effect.

Compound | max response
Nc1nc(=O)n([C@@H]2CS[C@H](CO)O2)cc1F | 6.08%
N=C(N)c1ccc(/C=C/c2ccc(C(=N)N)cc2O)cc1 | -19%
C=CC1=C(C(=O)O)N2C(=O)[C@@H](NC(=O)/C(=N\O)c3csc(N)n3)[C@H]2SC1 (stereo in doubt) | 5.78% and -12.7%
CCCOC(=O)c1ccccc1O | -1.94%
O=C(O)[C@H]1C(=CCO)O[C@H]2CC(=O)N12 | 8.73%
COc1c(O[C@@H]2O[C@H](CO)[C@@H](O)[C@H](O)[C@H]2O)cc2c(c1OC)-c1ccc(SC)c(=O)cc1[C@@H](NC(C)=O)CC2 | 48.2%
CC(=O)OCC1=C(C(=O)O)N2C(=O)[C@@H](NC(=O)Cc3ccccc3)[C@H]2SC1 | -5.45%
CCCCCc1ccc(C)cc1O | -0.225%
CCC(C(=O)NC(N)=O)c1ccccc1 (stereo not drawn) | 4%
S=C1SCN(Cc2ccccc2)CN1Cc1ccccc1 | 37.7%
CS(=O)(=O)c1ccc([C@@H](O)[C@@H](COC(=O)CN)NC(=O)C(Cl)Cl)cc1 | -15.1%
NC(=O)OCC(O)COc1ccc(Cl)cc1 (stereo not drawn) | 15.4%
CC[C@@H](C)[C@@H](N)C1=N[C@H](C(=O)N[C@@H](CC(C)C)C(=O)N[C@@H](CCC(=O)O)C(=O)N[C@@H](C(=O)N[C@@H]2CCCCNC(=O)[C@@H](CC(N)=O)NC(=O)[C@@H](CC(=O)O)NC(=O)[C@@H](Cc3cnc[nH]3)NC(=O)[C@@H](Cc3ccccc3)NC(=O)[C@@H]([C@H](C)CC)NC(=O)[C@@H](CCCN)NC2=O)[C@@H](C)CC)CS1 (X1-LE[d(aIle)][dK][dOrn][dI][dF][dH][dD][dN]; lactam 4-C) | 3.54% and -18.2%
